The record followed here is ChEMBL document CHEMBL1961873, “Compounds: GSK PKIS; Assays: Nanosyn kinase panel” (2012).

The target in test [1] is Mast/stem cell growth factor receptor Kit (Homo sapiens) (UniProt P10721). The note with it: at 1 µM.
Test [2] concerns Mast/stem cell growth factor receptor Kit (Homo sapiens), P10721 [D816V]. The note with it: at 0.1 µM.
The test system is the same in test [3]. The note with it: at 1 µM.
The test system of test [4] is Mast/stem cell growth factor receptor Kit (Homo sapiens), P10721 [T670I]. The following applies: at 0.1 µM.
Sequence of Mast/stem cell growth factor receptor Kit (Homo sapiens), P10721 [T670I] (P10721 whole entry T670I): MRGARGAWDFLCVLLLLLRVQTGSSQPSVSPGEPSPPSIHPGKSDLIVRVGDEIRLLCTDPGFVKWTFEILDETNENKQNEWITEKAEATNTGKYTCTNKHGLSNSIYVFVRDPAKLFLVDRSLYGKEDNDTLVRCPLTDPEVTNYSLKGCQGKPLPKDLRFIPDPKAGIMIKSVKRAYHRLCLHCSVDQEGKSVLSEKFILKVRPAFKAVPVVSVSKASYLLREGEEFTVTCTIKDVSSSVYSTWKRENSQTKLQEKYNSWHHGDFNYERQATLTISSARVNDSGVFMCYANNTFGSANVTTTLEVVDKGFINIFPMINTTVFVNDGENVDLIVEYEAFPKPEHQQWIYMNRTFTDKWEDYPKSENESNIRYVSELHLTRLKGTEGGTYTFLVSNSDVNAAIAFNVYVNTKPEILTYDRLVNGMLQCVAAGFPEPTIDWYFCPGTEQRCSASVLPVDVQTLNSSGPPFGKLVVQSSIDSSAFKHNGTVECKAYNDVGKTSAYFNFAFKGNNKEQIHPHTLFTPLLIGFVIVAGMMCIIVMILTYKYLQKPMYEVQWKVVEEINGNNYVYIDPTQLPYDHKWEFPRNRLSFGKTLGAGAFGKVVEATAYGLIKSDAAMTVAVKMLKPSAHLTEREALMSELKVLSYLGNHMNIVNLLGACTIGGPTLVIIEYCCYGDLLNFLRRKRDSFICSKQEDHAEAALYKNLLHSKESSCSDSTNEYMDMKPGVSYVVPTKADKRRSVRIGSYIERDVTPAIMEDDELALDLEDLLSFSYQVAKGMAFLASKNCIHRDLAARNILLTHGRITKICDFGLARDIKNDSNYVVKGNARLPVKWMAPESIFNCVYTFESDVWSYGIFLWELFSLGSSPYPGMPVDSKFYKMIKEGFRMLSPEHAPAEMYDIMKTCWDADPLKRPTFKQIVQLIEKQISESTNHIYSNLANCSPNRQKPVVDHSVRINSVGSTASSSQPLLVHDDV
Test [5] has the same test system. The following applies: at 1 µM.
Test [6] deals with Mast/stem cell growth factor receptor Kit (Homo sapiens), P10721 [V560G]. The note with it: at 0.1 µM.
Sequence of Mast/stem cell growth factor receptor Kit (Homo sapiens), P10721 [V560G] (P10721 whole entry V560G): as the sequence (P10721 whole entry T670I) above, with V560G, I670T counted along it
For test [7] the test system is unchanged. The following applies: at 1 µM.
The target of test [8] is Tyrosine-protein kinase Lck (Homo sapiens) (UniProt P06239). The following applies: at 0.1 µM.
Sequence of Tyrosine-protein kinase Lck (Homo sapiens) (P06239 2-509 limits assumed): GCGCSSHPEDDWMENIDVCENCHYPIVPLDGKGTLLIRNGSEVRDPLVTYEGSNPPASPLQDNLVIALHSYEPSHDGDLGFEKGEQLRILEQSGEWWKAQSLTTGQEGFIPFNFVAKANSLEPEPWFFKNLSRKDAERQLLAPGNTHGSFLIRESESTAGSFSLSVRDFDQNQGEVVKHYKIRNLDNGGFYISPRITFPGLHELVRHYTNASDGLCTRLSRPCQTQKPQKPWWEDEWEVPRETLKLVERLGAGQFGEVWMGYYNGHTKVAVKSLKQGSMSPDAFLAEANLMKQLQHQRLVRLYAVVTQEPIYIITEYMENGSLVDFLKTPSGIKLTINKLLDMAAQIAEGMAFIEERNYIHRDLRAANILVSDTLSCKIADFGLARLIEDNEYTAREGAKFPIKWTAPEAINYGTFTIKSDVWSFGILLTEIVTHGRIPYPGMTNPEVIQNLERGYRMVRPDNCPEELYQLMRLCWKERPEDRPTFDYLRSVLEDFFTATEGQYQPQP
Test [9] has the same target. The following applies: at 1 µM.
Test [10] addresses Leukocyte tyrosine kinase receptor (Homo sapiens) (UniProt P29376). The note with it: at 0.1 µM.
Test [11] shares this target. The following applies: at 1 µM.
Test [12] deals with Tyrosine-protein kinase Lyn (Homo sapiens) (UniProt P07948). The note with it: at 0.1 µM.
Sequence of Tyrosine-protein kinase Lyn (Homo sapiens) (P07948 2-512 limits assumed): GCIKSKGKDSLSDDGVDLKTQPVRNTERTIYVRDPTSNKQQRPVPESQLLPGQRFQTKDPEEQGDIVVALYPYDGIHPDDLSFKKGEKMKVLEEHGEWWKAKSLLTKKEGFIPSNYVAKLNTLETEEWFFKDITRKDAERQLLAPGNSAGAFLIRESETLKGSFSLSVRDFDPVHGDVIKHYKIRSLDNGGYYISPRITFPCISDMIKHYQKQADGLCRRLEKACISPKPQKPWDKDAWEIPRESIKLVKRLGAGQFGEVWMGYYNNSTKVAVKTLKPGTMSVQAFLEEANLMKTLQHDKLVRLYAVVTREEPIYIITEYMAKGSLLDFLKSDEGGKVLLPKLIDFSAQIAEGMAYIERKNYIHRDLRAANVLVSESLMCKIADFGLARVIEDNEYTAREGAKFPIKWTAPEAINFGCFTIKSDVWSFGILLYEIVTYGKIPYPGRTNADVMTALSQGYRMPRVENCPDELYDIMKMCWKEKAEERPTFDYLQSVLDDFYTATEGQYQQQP
For test [13] the target is unchanged. The note with it: at 1 µM.
For test [14] the target is unchanged. The following applies: at 0.1 µM. This is another data set of the same source.
Test [15] has the same target. The following applies: at 1 µM. The source holds these as a separate data set.
Test [16] addresses T1, Tyrosine-protein kinase Mer (Homo sapiens) (UniProt Q12866).
T1 sequence (whole entry): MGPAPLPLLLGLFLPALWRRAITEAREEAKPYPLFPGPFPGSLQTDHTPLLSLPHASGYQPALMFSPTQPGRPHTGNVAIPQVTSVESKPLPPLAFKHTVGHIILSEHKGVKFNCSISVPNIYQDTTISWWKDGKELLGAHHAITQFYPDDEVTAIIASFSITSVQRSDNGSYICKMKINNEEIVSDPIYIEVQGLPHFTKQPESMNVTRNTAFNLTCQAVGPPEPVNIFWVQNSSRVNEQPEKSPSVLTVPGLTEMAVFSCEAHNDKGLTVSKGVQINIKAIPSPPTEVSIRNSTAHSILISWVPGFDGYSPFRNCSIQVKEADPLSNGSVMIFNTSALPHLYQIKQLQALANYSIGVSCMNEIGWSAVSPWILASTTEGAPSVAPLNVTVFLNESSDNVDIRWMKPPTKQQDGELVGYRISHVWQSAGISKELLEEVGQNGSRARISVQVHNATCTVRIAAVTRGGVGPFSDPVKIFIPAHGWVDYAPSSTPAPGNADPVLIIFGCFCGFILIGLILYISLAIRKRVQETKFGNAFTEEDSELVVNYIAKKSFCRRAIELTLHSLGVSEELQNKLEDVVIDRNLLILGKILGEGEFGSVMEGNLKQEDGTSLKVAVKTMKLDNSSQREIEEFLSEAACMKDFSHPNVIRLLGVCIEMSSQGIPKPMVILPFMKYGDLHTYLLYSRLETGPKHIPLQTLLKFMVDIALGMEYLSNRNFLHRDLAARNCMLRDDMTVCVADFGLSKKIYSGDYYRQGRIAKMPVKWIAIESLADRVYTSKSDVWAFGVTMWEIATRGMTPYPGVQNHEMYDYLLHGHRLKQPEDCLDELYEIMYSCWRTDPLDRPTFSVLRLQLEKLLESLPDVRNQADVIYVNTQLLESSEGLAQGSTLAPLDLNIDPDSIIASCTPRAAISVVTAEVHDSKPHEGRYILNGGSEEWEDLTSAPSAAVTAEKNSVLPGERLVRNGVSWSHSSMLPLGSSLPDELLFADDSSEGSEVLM
The note with it: at 0.1 µM.

The target of test [17] is T1, Tyrosine-protein kinase Mer (Homo sapiens). The following applies: at 1 µM.
Test [18] has as its target Hepatocyte growth factor receptor (Homo sapiens) (UniProt P08581). The following applies: at 0.1 µM.
The target is the same in test [19]. The following applies: at 1 µM.
Test [20] has as its target T2, Muscle, skeletal receptor tyrosine-protein kinase (Homo sapiens) (UniProt O15146).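 Also: values are mean inhibition of MuSK from the GSK PKIS kinase screening panel.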
T2 sequence (whole entry): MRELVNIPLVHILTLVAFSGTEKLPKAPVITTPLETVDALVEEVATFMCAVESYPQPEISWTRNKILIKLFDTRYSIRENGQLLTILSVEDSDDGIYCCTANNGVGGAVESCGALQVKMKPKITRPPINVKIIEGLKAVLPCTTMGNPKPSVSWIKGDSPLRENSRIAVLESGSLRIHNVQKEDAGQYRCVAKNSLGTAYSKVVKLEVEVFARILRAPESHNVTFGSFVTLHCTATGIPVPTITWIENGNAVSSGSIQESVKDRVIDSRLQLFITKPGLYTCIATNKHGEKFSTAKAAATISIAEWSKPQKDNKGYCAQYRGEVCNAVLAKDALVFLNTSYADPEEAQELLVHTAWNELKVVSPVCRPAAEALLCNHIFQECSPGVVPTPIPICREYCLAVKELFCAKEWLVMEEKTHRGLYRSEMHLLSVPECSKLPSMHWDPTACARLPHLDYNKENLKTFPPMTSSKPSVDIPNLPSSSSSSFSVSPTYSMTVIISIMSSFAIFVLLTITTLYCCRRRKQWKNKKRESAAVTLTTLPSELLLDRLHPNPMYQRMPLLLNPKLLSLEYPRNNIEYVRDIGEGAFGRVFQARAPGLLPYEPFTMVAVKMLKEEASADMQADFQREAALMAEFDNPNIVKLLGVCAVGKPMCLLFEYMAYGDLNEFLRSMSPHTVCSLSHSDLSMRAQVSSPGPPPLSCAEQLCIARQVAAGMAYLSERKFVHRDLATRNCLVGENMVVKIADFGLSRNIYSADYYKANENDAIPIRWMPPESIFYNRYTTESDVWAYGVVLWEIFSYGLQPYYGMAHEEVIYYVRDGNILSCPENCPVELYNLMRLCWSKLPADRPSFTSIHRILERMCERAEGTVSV
The following applies: at 0.1 µM.

Sequence of Hepatocyte growth factor receptor (Homo sapiens) (P08581 whole entry): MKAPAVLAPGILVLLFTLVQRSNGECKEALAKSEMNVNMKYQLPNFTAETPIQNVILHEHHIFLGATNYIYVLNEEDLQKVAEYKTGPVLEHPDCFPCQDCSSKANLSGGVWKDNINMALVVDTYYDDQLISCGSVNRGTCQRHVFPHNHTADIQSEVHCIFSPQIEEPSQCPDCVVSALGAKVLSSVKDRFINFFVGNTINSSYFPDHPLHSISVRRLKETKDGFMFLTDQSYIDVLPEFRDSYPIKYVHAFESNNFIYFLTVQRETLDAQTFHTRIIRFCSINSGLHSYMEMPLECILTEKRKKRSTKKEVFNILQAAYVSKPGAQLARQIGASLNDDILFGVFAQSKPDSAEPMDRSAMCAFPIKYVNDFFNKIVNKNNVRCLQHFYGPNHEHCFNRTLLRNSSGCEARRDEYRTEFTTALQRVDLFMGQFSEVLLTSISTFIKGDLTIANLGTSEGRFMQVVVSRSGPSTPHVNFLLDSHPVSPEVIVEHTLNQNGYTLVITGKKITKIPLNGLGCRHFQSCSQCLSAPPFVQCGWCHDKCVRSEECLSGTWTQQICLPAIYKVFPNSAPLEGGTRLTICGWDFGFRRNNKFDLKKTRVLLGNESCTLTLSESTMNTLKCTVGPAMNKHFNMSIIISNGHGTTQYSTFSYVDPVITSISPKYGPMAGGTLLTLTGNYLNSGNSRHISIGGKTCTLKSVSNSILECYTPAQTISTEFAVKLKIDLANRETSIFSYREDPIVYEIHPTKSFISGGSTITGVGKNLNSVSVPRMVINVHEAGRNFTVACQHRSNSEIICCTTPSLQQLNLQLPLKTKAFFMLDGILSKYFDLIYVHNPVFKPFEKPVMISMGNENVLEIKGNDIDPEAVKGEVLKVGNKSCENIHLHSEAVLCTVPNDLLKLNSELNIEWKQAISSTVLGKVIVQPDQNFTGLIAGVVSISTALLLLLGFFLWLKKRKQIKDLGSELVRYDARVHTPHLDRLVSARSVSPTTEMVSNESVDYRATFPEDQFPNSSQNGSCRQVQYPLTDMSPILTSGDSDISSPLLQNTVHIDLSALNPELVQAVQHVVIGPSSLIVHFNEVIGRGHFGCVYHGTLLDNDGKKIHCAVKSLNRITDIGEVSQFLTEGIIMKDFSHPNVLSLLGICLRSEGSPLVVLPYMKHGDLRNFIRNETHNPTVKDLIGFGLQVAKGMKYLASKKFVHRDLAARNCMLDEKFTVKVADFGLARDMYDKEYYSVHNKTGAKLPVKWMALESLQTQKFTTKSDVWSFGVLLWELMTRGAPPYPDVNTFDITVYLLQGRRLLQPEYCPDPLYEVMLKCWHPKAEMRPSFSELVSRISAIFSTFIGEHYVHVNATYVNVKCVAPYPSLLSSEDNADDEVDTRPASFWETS
Sequence of Mast/stem cell growth factor receptor Kit (Homo sapiens), P10721 [D816V] (P10721 whole entry D816V): as the sequence (P10721 whole entry T670I) above, with I670T, D816V counted along it
Sequence of Leukocyte tyrosine kinase receptor (Homo sapiens) (P29376 whole entry): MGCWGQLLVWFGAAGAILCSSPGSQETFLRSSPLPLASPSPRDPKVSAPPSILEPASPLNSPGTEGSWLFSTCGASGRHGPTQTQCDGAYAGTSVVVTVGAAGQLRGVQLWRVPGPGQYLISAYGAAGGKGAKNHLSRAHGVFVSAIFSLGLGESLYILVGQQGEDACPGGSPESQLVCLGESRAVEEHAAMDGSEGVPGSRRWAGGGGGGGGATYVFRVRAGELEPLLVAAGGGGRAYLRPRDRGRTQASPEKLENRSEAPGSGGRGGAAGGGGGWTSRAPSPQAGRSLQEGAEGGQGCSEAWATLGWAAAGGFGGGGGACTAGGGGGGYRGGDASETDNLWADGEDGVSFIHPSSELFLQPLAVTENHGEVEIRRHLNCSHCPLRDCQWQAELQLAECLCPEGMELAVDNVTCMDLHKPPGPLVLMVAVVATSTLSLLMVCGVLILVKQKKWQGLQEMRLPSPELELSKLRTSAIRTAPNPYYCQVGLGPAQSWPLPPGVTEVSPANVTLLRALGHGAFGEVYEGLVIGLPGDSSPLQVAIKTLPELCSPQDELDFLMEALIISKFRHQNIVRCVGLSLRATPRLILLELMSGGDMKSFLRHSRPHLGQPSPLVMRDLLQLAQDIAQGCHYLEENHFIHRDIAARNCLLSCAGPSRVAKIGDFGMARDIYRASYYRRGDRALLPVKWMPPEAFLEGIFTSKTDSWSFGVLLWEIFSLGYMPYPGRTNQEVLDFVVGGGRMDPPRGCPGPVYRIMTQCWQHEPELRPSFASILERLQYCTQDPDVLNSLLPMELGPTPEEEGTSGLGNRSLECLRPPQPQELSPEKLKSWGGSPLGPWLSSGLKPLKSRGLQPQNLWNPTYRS
Sequence of Mast/stem cell growth factor receptor Kit (Homo sapiens) (P10721 whole entry): as the sequence (P10721 whole entry T670I) above, with I670T counted along it

For `N#Cc1c(NC(=O)CN2CCOCC2)sc2c1CCCC2`, the inhibition (commonly the change of the read-out against control, counted positive when it falls) in test [1] was 7.99%; in test [2], 3.63%; in [3] it was 3.93%; in test [4] it was 4.93%; in test [5] it was 3.32%; in test [6] it was 2.47%. For the same compound, the inhibition amounted to 3.82% in test [7]; 1.87% in [8]; 4.64% in test [9]; 4.93% in test [10]; 4.38% in [11]; 4.72% in test [12]. Moreover, the inhibition in test [13] came to 7.89%; in test [14], 2.92%; in test [15], 5.26%; in test [16] it was 1.87%; in test [17] it was 4.98%; in test [18] it was 7.91%. For the same compound, the inhibition in [19] was 13%; in test [20], 2.41%.
As for `COc1cccc(-n2ncc3c(N/N=C/c4ccc(F)cc4)ncnc32)c1`, the inhibition in test [1] was 17.1%; in test [2] it was 7.16%; in test [3], 7.84%; in test [4] it was 5.29%; in test [5], 5.91%; in test [6], -0.37%. Moreover, the inhibition in test [7] was 5.46%; in test [8] it was 13.5%; in [9] it was 45.5%; in test [10], 4.1%; in [11], 3.69%; in test [12], 19.6%. The inhibition in test [13] is 48.7%; in test [14], 14.6%; in [15], 43.9%; in [16], 3.7%; in [17], 5.19%; in [18], 2.87%. The inhibition in test [19] was found to be 16.6%; in test [20], 3.89%.
On to `COc1ccc(-c2nn3ncccc3c2-c2ccnc(Nc3ccc4c(c3)OCCO4)n2)cc1`, for which the inhibition in test [1] is 85.2%; in test [2], -1.73%; in test [3], 0.8%; in [4], 3.74%; in test [5], 34.7%; in [6], 9.03%. Also, the inhibition in test [7] was determined as 61.7%; in [8], 34.8%; in test [9], 66.8%; in test [10], 3.69%; in test [11], 23.5%; in [12] it was 13.8%. The inhibition in test [13] is 60.4%; in test [14], 9.96%; in test [15], 55.4%; in test [16], -0.06%; in test [17], 12.9%; in test [18], -1.3%. The inhibition in [19] was 8.57%; in [20], -0.81%.
As for `NS(=O)(=O)c1ccc(N/N=C2\C(=O)Nc3ccc4ncccc4c32)cc1`, the inhibition in test [1] came out at 90.7%; in test [2], 5.95%; in test [3], 23.6%; in [4], 10.2%; in [5] it was 69.4%; in [6] it was 3.66%. In addition, the inhibition is 36.8% in test [7]; 5.5% in [8]; 30.1% in [9]; 2.17% in [10]; 10.1% in test [11]; 8.74% in test [12]. Moreover, the inhibition in test [13] came to 44.3%; in test [14], 6.92%; in test [15], 40%; in test [16], 1.59%; in test [17], 17.5%; in test [18], 4.71%. Further, the inhibition in test [19] is 19.4%; in [20] it was 11.3%.
For `CNC(=O)c1cccc(C#Cc2cncnc2Nc2ccc(OCc3cccc(F)c3)c(Cl)c2)c1`, the inhibition worked out at 8.09% in test [1]; 0.89% in [2]; 3.12% in [3]; 0.83% in test [4]; 3.3% in [5]; 1.32% in [6]. Moreover, the inhibition in [7] was found to be 5.48%; in [8], 1.2%; in test [9], 1.35%; in [10] it was 1.28%; in [11], 0.16%; in [12], 3.69%. In addition, the inhibition in [13] came to 5.89%; in test [14], 2.02%; in test [15], 2.83%; in [16] it was 1.54%; in [17], 2.26%; in test [18], 3.13%. In addition, the inhibition in test [19] is 5.11%; in [20], -0.28%.
